This is a sample that favours compounds with a hit; in the whole collection about 12% have one here.
Sm TGR block: inhibitors of Schistosoma mansoni thioredoxin glutathione reductase | purified TGR, DTNB reduction, TNB absorbance 405 nm | Potency, µM (doses to about 114 µM), actives largely listed as inhibitors | Q962Y6 | AID 485364 | 3% of 360,000 active; also: nearly all actives have a fitted effect of over 60% in size
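First, TGR (20 nM dispensed) and NADPH were mixed with compound. Second, a 15 min room-temperature incubation followed. Third, further NADPH and then DTNB were added to start the reaction. Finally, TNB absorbance was monitored kinetically.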
Pf growth 96h: inhibits malaria parasite growth, 96 h; AID 504834; 6.9% of 320,000 active; Potency, µM (doses to about 28.7 µM), usual class: inhibitors; P. falciparum luciferase reporter growth, 96 h
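P. falciparum expressing integrated firefly luciferase grown in erythrocytes (2% hematocrit, 0.05% parasitemia final) with compounds for 96 hours at 37 C, 5% CO2. Growth inhibition read as loss of luminescence after adding luciferase detection reagent.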
Pf growth 48h: P. falciparum growth inhibition at 48 hours (one generation); P. falciparum luciferase growth in erythrocytes, 48 h; Potency, µM (doses to about 28.7 µM), actives largely listed as inhibitors; AID 504832; 5.9% of 310,000 active
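Here the parasites carry a stable luciferase gene and grow inside erythrocytes in Albumax-based RPMI medium with compound for one erythrocytic cycle. Activity is scored as loss of luminescent signal.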
AmpC inh detg: AmpC beta-lactamase inhibition with detergent present. Potency, µM (titrated, usually from 114 µM), hits mostly inhibitors. P00811. 0.041% of 370,000 active. AID 485294. AmpC hydrolysis of nitrocefin, absorbance 480 nm, 0.01% Triton; also: nearly all actives have a fitted effect of over 25% in size
Target sequence (P00811 whole entry, looked up): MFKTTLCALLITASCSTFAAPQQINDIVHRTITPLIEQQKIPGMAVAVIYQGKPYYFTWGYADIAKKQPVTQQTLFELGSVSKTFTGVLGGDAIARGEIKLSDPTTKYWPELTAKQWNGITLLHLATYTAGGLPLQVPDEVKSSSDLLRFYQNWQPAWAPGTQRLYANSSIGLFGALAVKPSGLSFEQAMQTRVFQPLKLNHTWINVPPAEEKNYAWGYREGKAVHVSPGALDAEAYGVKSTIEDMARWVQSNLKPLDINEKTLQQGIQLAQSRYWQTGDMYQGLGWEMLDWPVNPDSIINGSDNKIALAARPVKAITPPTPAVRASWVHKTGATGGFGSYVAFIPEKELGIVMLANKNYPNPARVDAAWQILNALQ
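20 mM phosphate pH 7.0 + 0.01% (detergent screen) or 0.0001% Triton X-100; 5.3 nM AmpC reagent; cpd preinc 15 min RT; nitrocefin (800 uM stock) to start; A480 q20 s × 4 min; Activity was normalised to no-enzyme and no-compound control wells.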
AmpC no deterg: inhibitors of E. coli AmpC beta-lactamase without detergent; P00811; Potency, µM (titrated, usually from 57.1 µM), usual class: inhibitors; 0.52% of 330,000 active; AID 485341; AmpC nitrocefin hydrolysis, absorbance 480 nm, 0.0001% Triton; also: nearly all actives have a fitted effect of over 20% in size
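20 mM phosphate pH 7.0 + 0.01% (detergent screen) or 0.0001% Triton X-100; 5.3 nM AmpC reagent; cpd preinc 15 min RT; nitrocefin (800 uM stock) to start; A480 q20 s × 4 min; Activity was normalised to no-enzyme and no-compound control wells.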
SARS PLpro yeast: inhibitors of SARS-CoV papain-like protease in yeast | S. cerevisiae expressing SARS-CoV PLpro, growth rescue | 0.19% of 330,000 active | Potency, µM (series often up to 32.9 µM), most hits filed as activators; calls by dose curve; also: nearly all actives have a fitted effect of over 55% in size
Numbers stand for hits; n = inactive; u = inconclusive; x = not tested or not shown; [ ] = remark or other dose. Unless noted, calls follow the shape of the dose curve; as a rule, active = well fitted curve in the direction sought with a large enough effect; inconclusive = small, poorly fitted or top-dose-only effect, or another doubt; inactive = no such curve, though single readings can be large; an effect the other way counts as inactive or inconclusive.

SMILES | Sm TGR block | Pf growth 96h | Pf growth 48h | AmpC inh detg | AmpC no deterg | SARS PLpro yeast
CC(C)(C)n1ncc2c(=O)n(Cc3ccccc3Br)cnc21 | n | u | 2.9µM | n | n | n
Cc1nc(NC(=O)c2ccccc2)sc1C1(C)CC(c2ccccc2F)=NO1 (stereo not given) | u | u | u | n | n | n
Cc1cccc2c1c1ccc3c(c1n2C)C(=O)C=CC3=O | 2.5µM | u | 12µM | n | n | n
CCN(Cc1ccccc1)C(c1cccs1)c1nnnn1C1CCCCC1 (stereo not given) | n | n | 9.3µM | u | n | n
CN(CCCCCCCCCCN(C)C(=O)Oc1cccc([N+](C)(C)C)c1)C(=O)Oc1cccc([N+](C)(C)C)c1 | n | 0.074µM | 0.12µM | n | n | n
C/C(Cn1nnc([N+](=O)[O-])n1)=N\NC(=O)c1ccncc1 | n | u | n | n | n | n
CCCC(=O)Nc1ccc2c(c1)C(=O)NC2=O | n | n | n | n | 45µM | n
COc1ccc(CN2CCNC(=O)C2CC(=O)NCC2CCOCC2)cc1C (stereo not given) | u | n | n | u | n | n
Cc1ccc(C)c(SCC(=O)OCC(=O)c2ccco2)c1 | 40µM | n | n | n | n | n
Cc1ccccc1C(=O)NC(C)C(c1cccs1)N1CCOCC1 (stereo not given) | n | n | n | u | 2.82µM | n
CCCN(C(=O)/C=C/c1ccco1)c1c(N)n(Cc2ccccc2)c(=O)[nH]c1=O | 45µM | n | n | n | n | n
CC(=O)Nc1ccc(C)cc1 | n | u | n | n | n | n
O=C(CCc1nnc2n(CCc3ccccc3)c(=O)c3ccccc3n12)NCCCN1CCCCC1 | n | 3.7µM | n | n | n | n
CCOC(=O)CSc1nc2sc3c(c2c(=O)n1-c1ccccc1)CCN(C)C3 | n | n | 4.7µM | n | n | n
CN(C)CCNc1ncnc2c1sc1nc(N3CCCC3)c3c(c12)CC(C)(C)OC3 | n | n | n | n | n | n
O=C(Nc1nc(-c2ccco2)c(-c2ccco2)s1)C1CCC1 | u | u | n | u | 32µM | n
Cc1cccc(CC(=O)NC2CC(=O)N(c3cccc(F)c3)C2)c1 (stereo not given) | n | x | x | n | x | x
CCCCCn1c(=O)[nH]c2cc(C(=O)N3CCN(c4ccc(C(C)=O)cc4)CC3)ccc2c1=O | n | 11.7µM | u | n | n | n
CCn1c(C)c(C(=O)c2ccccc2)c(C#N)c1C(=O)O | n | n | n | u | n | n
COc1cc(C(CC(=O)Nc2ccc(F)cc2F)N2Cc3ccccc3C2=O)cc(OC)c1OC (stereo not given) | n | x | x | n | x | x
O=C1C(Nc2ccc(O)cc2)=C/C(=N/S(=O)(=O)c2cccs2)c2ccccc21 | n | 0.47µM | u | u | n[11.4 µM] | n
Cc1cccn2c(=O)cc(CSc3nnc(NC(=O)c4ccc(F)cc4)s3)nc12 | n | x | x | n | x | x
CCc1ccc(N(CC(=O)NC(C)(C)C)C(=O)CNC(=O)c2cccs2)cc1 | n | n | u | u | n | n
CCNc1nc2c(c(=O)n(Cc3ccccc3)c(=O)n2C)n1Cc1ccccc1 | n | n | 10µM | n | n | n
COc1ccc(NC(=O)c2c(C)oc3ccc(O)c(CN4CCN(C)CC4)c23)cc1Cl | n | x | x | n | x | x
SMILES | Sm TGR block | Pf growth 96h | Pf growth 48h | AmpC inh detg | AmpC no deterg | SARS PLpro yeast
Cc1cccc(C)c1NC(=O)Cn1c(=O)n(Cc2ccc3c(c2)OCO3)c(=O)c2oc3ccccc3c21 | n | x | x | n | x | x
CCN(c1cccc(C)c1)S(=O)(=O)c1ccc2[nH]cc(C(=O)NCCCOC)c(=O)c2c1 | n | x | x | n | x | x
CCOC(=O)c1cccc(NC(=O)CSc2ncc3c(n2)-c2ccc(Cl)cc2N(Cc2ccccc2)S3(=O)=O)c1 | n | x | x | n | x | x
Cc1ccc(CNC(=O)CCCn2c(=O)c3ccccc3n(CC(=O)Nc3ccc(C)c(C)c3)c2=O)cc1 | n | x | x | n | x | x
Cc1ccc(Cl)cc1NC1=C/C(=N\S(=O)(=O)c2cccs2)c2ccccc2C1=O | n | 0.15µM | x | n | n | n
COc1ccc(CN2CCCC(C(=O)c3ccc(Cl)cc3)C2)c(O)c1 (stereo not given) | n | n | 0.83µM | n | n | n
CCCC(=O)Nc1cccc(Oc2ccc3c(c2)C(=O)NC3=O)c1 | n | n | n | n | n | n
O=C(NCC1CCCO1)c1ccc(CS(=O)(=O)c2c(Cl)cccc2Cl)o1 (stereo not given) | n | n | x | n | n | n
COc1ccc(N2CC(C(=O)NCc3ccco3)CC2=O)cc1 (stereo not given) | 20µM | n | n | n | n | n
COC(=O)/C(C#N)=C/N(C)C | n | n | 2.3µM | n | n | n
CCCCc1ccc(NC(=O)CSC2=C(C#N)C(c3ccco3)C3=C(CCCC3=O)N2)cc1 (stereo not given) | n | u | 1.9µM | n | n | n
CCc1c(C)nc2cc(-c3ccccc3)[nH]n2c1=O | n | u | u | u | n | n
O=C(NCc1ccccc1)C1=C[C@@H](c2coc3ccccc3c2=O)C[C@@H](OCc2ccc(CO)cc2)O1 | n | 4.15µM | u | n | n | n
CCCCCC(=O)Nc1cccc(C2=NOC3(C2)C[C@H](C(N)=O)N(C(=O)COc2ccc(Cl)cc2)C3)c1 (stereo not given in full) | n | u | u | n | n | n
COc1ccc(OCC(=O)Nc2ccc3c(c2)C(=O)NC3=O)cc1 | n | 12µM | n | n | n | n
COc1cccc(CN2CCNC(=O)C2CC(=O)NCCn2ccc3ccccc32)c1OC (stereo not given) | x | u | 12µM | n | n | n
O=S(=O)(c1ccccc1)c1cnn(-c2ccccc2)c1-c1ccc(F)cc1 | n | 5.9µM | u | u | n | n
COc1ccccc1CNC(=O)CCn1c(=O)c2ccccc2n(CC(=O)Nc2cc(Cl)ccc2C)c1=O | n | x | x | n | x | x
CC(C)(C)NS(=O)(=O)c1ccc(CCC(=O)Nc2cc(Cl)ccc2Oc2ccccc2)cc1 | n | x | 4.1µM | n | n | n
COc1ccc(C(=O)C2CCCN(Cc3cc(Cl)ccc3O)C2)c(OC)c1 (stereo not given) | n | n | u | u | n | n
CCCN(CCC)c1nn2c(=O)c(C(=O)NCc3cccc(OC)c3)cnc2s1 | n | x | x | n | x | x
CCN1C(=O)[C@H]2[C@H]3CN=C(SCC4CC4)N3[C@@](CC)(C(=O)OC)[C@H]2C1=O | x | x | x | x | n | n
Cc1ccc2c(c1)nnn2C1CCN(C(=O)NC23CC4CC(CC(C4)C2)C3)CC1 | n | n | n | n | n | n
CC(C)Oc1cccc(C(=O)Nc2ccccc2N2CCOCC2)c1 | n | n | n | n | n | n
COC(=O)C1=C(O)/C(=C\c2ccc(OCC(=O)Nc3ccccc3OC)cc2)N=C1C | n | n | n | n | n | n

Source: PubChem
